Shown are actives, neighbours in structure and some others; about 1.3% of the full set was active somewhere.
MCL1-BIM inh – inhibitors of MCL1 binding to BIM-BH3, primary screen, biochemical, fluorescence polarization | inhibition, % at 10.9 µM | 320,000 tested, 0.68% active | AID 2057, 2009 | Induced myeloid leukemia cell differentiation protein Mcl-1 (Homo sapiens), Q07820 | GST-MCL1 / FITC-Bim-BH3 fluorescence polarization;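 active = inhibition above the mean inhibition of all tested compounds plus 3 SD, set per campaign, cut at about 40% in these data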;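 note: 0% = DMSO wells and 100% = unlabeled Bim-BH3 peptide control; higher means more loss of mP so more displacement of Bim peptide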
GLD-1 RNA inh – GLD-1/TGE RNA complex disruptors, primary screen, biochemical, fluorescence polarization. inhibition, % at 5.96 µM. 320,000 tested, 0.44% active. purified GLD-1 + fluorescein TGE RNA;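 active = percent inhibition above a per-plate cutoff, the plate mean of test compounds plus 3 SD, cut at about 30% in these data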;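 note: 0% = DMSO wells with GLD-1 and probe and 100% = wells lacking GLD-1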
Keap1 Nrf2 FP – Keap1-Nrf2 protein-protein interaction inhibitors, primary screen, biochemical, fluorescence polarization, single point | Kelch-like ECH-associated protein 1 (Homo sapiens), Q14145 | Keap1 Kelch-Nrf2 peptide fluorescence polarization, 1536-well | inhibition, % at 9.4 µM | 340,000 tested, 0.15% active | AID 504523, 2011; in the data active = inhibition above about 12%;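 note: human Keap1 Kelch domain with fluorescein labeled Nrf2 9mer peptide probe; 0% = neutral control wells and 100% = peptide positive control; higher means more block of Keap1 binding to Nrf2 peptide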
LANA DNA inh – inhibitors of KSHV C-LANA binding to DNA, primary screen, biochemical, fluorescence polarization, FAM-LBS DNA, MBP-C-LANA, single point | Kaposi's sarcoma herpesvirus LANA C-terminal domain (residues 932-1162) DNA binding | inhibition, % at 9 µM | 340,000 tested, 0.078% active | AID 504423, 2011;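 active = highest replicate inhibition at or above 60% at 9 µM, even if other replicates fall short; inactive = all replicates below 60% inhibition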;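 note: 0% = neutral control wells and 100% = 4 µM acridine orange control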
eLon inh – inhibitors of E. coli Lon protease, primary screen, biochemical, fluorescence polarization | P0A9M0 | purified E. coli Lon protease | inhibition, % at 7.94 µM | 360,000 tested, 0.42% active; in the data active = inhibition above about 13%, passing the limit was not always enough;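 note: 0% = enzyme with probe and DMSO and 100% = no enzyme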
BCLXL inh – inhibitors of human Bcl-xL, primary screen, biochemical, fluorescence polarization, HTS; Bcl-2-like protein 1 (Homo sapiens), Q07817; GST-Bcl-xL / FITC-Bim BH3 peptide fluorescence polarization; inhibition, % at 10.9 µM; 320,000 tested, 0.7% active; AID 2129, 2009;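 active = inhibition above the mean of all tested compounds plus 3 SD, cutoff set per campaign, cut at about 30% in these data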;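 note: 0% = DMSO wells and 100% = unlabeled Bim-BH3 peptide competitor; inhibitors lower millipolarization by displacing the labeled peptide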
Target sequence (Q07817 whole entry, looked up): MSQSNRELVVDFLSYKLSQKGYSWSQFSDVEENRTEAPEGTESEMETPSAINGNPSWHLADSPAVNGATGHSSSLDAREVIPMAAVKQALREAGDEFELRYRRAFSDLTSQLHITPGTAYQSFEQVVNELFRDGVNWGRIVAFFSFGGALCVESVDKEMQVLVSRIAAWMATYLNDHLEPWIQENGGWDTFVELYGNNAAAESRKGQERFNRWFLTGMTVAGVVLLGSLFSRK
eLon confirm – E. coli Lon protease inhibitor retest, confirmation, biochemical, fluorescence polarization | 1,400 tested, 31% active | inhibition, % at 7.94 µM | shares compounds with eLon inh | purified E. coli Lon; in the data active = inhibition above about 16%;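 note: 0% = enzyme with probe and DMSO and 100% = no enzyme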
Starred values were filed as active, the others as inactive; . = no result shown; + = active, no number.

SMILES	MCL1-BIM inh	GLD-1 RNA inh	Keap1 Nrf2 FP	LANA DNA inh	eLon inh	BCLXL inh	eLon confirm
Cc1cccc(S(=O)(=O)N2CN(Cc3ccco3)c3nc4ccccc4nc32)c1	24	19	-7	4	59*	25	-13
Cc1ccc(/C=C2/SC(=S)N(C3CCCCC3)C2=O)o1	24	0	-1	1	-26	14	.
CCc1nnc(NS(=O)(=O)c2ccc(NC(=O)c3ccc([N+](=O)[O-])s3)cc2)s1	.	.	.	.	-2	.	.
CCN(CC)S(=O)(=O)c1ccc(C(=O)NCc2cccs2)cc1	0	2	-8	2	19*	-1	1
COc1ccc(N2CCOCC2)c(NC(=O)COc2cccc(C)c2C)c1	-5	4	4	-2	0	2	.
O=C(NCCc1nnc2ccc(N3CCCC3)nn12)c1ccccc1	-3	-1	-10	0	19*	1	-4
COc1ccccc1N1CCN(C2CCCCC2NS(=O)(=O)c2ccc(Cl)cc2)CC1 (stereo unspecified)	-7	10	-3	1	25*	-1	-4
O=[N+]([O-])c1cccnc1-n1cnc2ccccc21	5	6	1	-1	-12	3	.
O=C(CCNC(=O)C1CCN(S(=O)(=O)c2ccc(F)cc2)CC1)NCc1ccccc1Cl	3	3	-5	1	17*	0	-11
O=C(O)c1cccc(-n2cccc2/C=C\[N+](=O)[O-])c1	18	14	6	19	-1	13	.
Cc1ccc(OCCNC(=O)c2ccc3ccccc3n2)cc1	5	12	-1	1	0	7	.
O=C(c1ccccn1)c1cc2ccccc2n1S(=O)(=O)c1ccccc1	3	-5	-5	1	0	0	.
O=C(CNc1ccc2ccccc2c1)N/N=C/c1ccc(C(=O)O)cc1	8	3	-3	1	1	4	.
O=C1C(NS(=O)(=O)c2cccs2)=C(N2CCN(c3cccc(C(F)(F)F)c3)CC2)C(=O)c2ccccc21	15	16	-1	0	22*	17	-1
O=C(NCc1ccc(OC(F)(F)F)cc1)c1cccc2c1C(=O)c1ccc(N3CCCC3)cc1S2(=O)=O	.	6	0	-1	-15	.	.
CCCc1cc(=O)oc2c(CN3CCCC3)c(O)c(Cl)cc12	0	2	3	4	22*	3	-13
COc1ccc(C(=O)N=S2CCN(C(=O)c3ccc(Cl)cc3)CC2)cc1	-8	-1	.	.	103*	-3	12
O=C1CCNc2c(Cl)cccc21	5	7	-8	3	11	4	.
O=C1Cc2cc(S(=O)(=O)N3CCN(c4cccc(Cl)c4)CC3)ccc2N1	-25	-5	1	-1	52*	-22	-6
Cc1ccccc1C(=O)NC(CC(C)C)C(=O)OCC(=O)c1c(N)n(C)c(=O)n(C)c1=O (stereo unspecified)	6	0	-4	-1	0	3	.
O=C(NC1CCCCC1)C1c2ccccc2OCC(=O)N1CCCN1CCOCC1 (stereo unspecified)	.	.	.	.	-11	.	.
Cc1cccnc1CNC(=O)C1(C)CCCN1CC(C)C (stereo unspecified)	.	.	.	.	0	.	.
COc1ccc(C(=O)OCC(=O)Nc2ccc(F)c(F)c2)cc1OC	2	-1	-1	-2	14*	10	-4
N=c1occ(C(=O)c2cc(F)ccc2O)cc1C(=O)NC1CCCCC1	9	8	-2	-1	-1	4	.

Bioassay records as filed in PubChem.
